# Assay results from article PMC7862700, “An all-to-all approach to the identification of sequence-specific readers for epigenetic DNA modifications on cytosine”.
# What was measured:
# Test in all cases: DAPPL (digital affinity profiling via proximity ligation, sequencing); 10 mM Tris-HCl pH 7.5, 50 mM NaCl, 1 mM DTT, 4% glycerol, room temperature, 30 min; GST-TFs on glutathione beads, 16-mer random dsDNA library, 0.1% formaldehyde crosslink after washing; high values mean tight binding
# FLI1 = biological target: T1, FLI1 (Homo sapiens, UniProt Q01543 1-452); settings: protein: recombinant; tags: N-terminal GST; dsDNA, one strand shown
# T1 sequence: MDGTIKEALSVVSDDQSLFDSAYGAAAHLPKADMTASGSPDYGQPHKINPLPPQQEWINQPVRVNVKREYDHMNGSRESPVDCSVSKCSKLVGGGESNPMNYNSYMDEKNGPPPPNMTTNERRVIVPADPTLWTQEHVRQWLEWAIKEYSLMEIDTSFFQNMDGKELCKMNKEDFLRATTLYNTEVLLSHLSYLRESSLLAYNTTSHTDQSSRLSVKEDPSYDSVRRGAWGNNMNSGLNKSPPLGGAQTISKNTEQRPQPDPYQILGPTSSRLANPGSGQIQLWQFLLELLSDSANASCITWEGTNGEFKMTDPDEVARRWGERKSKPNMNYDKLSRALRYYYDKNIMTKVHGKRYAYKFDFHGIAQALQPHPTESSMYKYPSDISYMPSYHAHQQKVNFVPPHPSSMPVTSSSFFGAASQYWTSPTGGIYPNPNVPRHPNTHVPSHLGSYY
# Summary of the method: (§1)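 GST fusions of human transcription factors were expressed in yeast and captured with glutathione beads. Once given DNA barcodes and pooled alongside a tag-only sample, they were incubated for 30 min at room temperature with 200 nmole of a random double-stranded 16-mer DNA library in Tris/NaCl/DTT/glycerol buffer, then washed, crosslinked (0.1% formaldehyde), proximity-ligated, PCR-amplified and sequenced on an Illumina NextSeq500. The binding signal of each hexamer is its read frequency for a factor divided by its frequency for the tag-only sample.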
# ELK1 = biological target: T2, ELK1 (Homo sapiens, UniProt P19419 1-428); settings: protein: recombinant; tags: N-terminal GST; dsDNA, one strand shown
# T2 sequence: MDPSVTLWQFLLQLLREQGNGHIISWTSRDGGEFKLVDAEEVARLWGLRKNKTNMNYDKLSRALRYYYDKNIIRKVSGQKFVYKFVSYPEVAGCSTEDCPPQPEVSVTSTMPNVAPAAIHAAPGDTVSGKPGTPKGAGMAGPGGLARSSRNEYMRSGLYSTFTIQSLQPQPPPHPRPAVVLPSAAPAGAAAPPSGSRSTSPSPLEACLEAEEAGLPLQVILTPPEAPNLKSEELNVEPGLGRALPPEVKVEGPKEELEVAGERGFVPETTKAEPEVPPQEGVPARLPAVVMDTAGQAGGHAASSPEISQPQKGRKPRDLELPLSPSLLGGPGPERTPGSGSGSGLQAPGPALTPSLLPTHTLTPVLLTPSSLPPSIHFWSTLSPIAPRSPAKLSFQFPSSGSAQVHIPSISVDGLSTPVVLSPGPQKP
# Summary of the method: as §1
# GABPA = biological target: T3, GABPA (Homo sapiens, UniProt Q06546 1-454); settings: protein: recombinant; tags: N-terminal GST; dsDNA, one strand shown
# T3 sequence: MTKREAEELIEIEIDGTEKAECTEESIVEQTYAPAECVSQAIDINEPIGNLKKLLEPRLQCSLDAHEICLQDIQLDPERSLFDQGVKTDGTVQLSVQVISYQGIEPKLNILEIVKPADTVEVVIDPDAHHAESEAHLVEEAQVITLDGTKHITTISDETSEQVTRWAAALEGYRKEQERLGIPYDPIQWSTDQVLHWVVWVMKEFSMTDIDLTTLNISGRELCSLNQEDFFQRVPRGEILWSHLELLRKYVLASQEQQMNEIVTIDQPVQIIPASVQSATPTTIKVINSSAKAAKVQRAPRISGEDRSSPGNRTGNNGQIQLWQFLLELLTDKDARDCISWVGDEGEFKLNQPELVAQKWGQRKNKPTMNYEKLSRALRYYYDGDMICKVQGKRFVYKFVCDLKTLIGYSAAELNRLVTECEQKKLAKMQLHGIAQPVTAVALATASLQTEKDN
# Summary of the method: as §1
# ERG = biological target: T4, ERG (Homo sapiens, UniProt P11308 1-479); settings: protein: recombinant; tags: N-terminal GST; dsDNA, one strand shown
# T4 sequence: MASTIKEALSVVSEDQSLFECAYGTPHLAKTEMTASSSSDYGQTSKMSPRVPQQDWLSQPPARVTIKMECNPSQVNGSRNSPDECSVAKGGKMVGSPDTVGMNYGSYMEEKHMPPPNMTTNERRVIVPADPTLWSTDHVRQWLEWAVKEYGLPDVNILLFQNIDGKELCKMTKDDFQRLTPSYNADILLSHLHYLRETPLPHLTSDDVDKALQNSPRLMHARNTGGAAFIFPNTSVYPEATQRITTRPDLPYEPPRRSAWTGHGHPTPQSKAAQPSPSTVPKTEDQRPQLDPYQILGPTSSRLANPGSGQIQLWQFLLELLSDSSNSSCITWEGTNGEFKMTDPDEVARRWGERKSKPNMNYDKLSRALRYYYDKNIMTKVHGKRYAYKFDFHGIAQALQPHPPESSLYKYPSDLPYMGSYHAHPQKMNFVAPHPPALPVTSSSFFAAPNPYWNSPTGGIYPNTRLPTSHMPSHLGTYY
# Summary of the method: as §1
# ELF1 = ELF1 (Homo sapiens, UniProt P32519 1-619); settings: protein: recombinant; tags: N-terminal GST; dsDNA, one strand shown
# Sequence of ELF1 (P32519 whole entry): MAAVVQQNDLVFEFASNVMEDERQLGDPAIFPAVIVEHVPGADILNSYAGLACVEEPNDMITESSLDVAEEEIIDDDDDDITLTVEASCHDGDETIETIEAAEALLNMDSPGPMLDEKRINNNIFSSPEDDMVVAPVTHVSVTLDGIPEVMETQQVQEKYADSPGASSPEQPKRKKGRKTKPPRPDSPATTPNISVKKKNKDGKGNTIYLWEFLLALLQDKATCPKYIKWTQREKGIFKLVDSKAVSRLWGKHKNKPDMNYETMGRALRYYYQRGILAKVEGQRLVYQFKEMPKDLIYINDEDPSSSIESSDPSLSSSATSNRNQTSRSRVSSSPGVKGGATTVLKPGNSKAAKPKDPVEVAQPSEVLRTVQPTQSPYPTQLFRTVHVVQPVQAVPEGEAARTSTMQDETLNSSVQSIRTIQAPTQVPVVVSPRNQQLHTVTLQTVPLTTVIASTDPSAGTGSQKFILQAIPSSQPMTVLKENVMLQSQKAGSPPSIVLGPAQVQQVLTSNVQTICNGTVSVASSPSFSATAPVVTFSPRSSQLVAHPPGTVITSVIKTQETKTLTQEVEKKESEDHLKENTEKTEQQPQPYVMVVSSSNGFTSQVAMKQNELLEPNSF
# Summary of the method: as §1
# EHF = biological target: T5, EHF (Homo sapiens, UniProt Q9NZC4 1-300); settings: protein: recombinant; tags: N-terminal GST; dsDNA, one strand shown
# T5 sequence: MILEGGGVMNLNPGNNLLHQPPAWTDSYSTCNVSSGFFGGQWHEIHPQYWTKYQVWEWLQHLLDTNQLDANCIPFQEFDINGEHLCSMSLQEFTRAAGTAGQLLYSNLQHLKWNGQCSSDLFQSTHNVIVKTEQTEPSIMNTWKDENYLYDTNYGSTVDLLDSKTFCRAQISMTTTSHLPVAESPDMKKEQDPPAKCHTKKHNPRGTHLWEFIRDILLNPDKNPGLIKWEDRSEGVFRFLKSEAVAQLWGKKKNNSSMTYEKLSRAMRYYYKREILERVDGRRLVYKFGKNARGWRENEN
# Summary of the method: as §1
# SPI1 = SPI1 (Homo sapiens, UniProt P17947 1-270); settings: protein: recombinant; tags: N-terminal GST; dsDNA, one strand shown
# Summary of the method: as §1
# SPIB = SPIB (Homo sapiens, UniProt Q01892 1-262); settings: protein: recombinant; tags: N-terminal GST; dsDNA, one strand shown
# Sequence of SPIB (Q01892 whole entry): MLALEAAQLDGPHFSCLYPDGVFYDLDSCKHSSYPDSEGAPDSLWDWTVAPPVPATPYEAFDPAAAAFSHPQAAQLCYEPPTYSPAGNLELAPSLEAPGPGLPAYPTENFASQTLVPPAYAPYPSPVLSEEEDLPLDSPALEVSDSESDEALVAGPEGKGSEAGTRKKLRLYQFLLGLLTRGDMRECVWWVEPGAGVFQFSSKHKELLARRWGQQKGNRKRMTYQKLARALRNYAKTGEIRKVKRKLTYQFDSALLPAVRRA
# Summary of the method: as §1
# ELK3 = biological target: T6, ELK3 (Homo sapiens, UniProt P41970 1-407); settings: protein: recombinant; tags: N-terminal GST; dsDNA, one strand shown
# T6 sequence: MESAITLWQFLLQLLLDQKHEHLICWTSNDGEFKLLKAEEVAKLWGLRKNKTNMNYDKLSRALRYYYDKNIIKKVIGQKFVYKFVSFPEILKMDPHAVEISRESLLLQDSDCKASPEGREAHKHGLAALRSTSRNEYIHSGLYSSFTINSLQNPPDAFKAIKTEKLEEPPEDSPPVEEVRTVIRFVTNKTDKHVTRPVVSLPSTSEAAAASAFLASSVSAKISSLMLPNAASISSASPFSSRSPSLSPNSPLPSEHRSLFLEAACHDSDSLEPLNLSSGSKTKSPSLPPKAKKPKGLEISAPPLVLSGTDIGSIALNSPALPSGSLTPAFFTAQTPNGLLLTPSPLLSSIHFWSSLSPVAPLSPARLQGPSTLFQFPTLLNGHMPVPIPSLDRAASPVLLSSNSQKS
# Summary of the method: as §1
# FEV = biological target: T7, FEV (Homo sapiens, UniProt Q99581 1-238); settings: protein: recombinant; tags: N-terminal GST; dsDNA, one strand shown
# T7 sequence: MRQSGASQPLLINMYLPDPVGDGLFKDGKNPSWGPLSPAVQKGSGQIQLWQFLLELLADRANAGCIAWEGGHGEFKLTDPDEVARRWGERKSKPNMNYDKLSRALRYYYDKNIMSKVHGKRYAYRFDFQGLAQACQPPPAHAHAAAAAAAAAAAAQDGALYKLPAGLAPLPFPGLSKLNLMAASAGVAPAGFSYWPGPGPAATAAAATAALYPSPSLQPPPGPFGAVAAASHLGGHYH
# Summary of the method: as §1
# ETV5 = ETV5 (Homo sapiens, UniProt P41161 1-510); settings: protein: recombinant; tags: N-terminal GST; dsDNA, one strand shown
# Sequence of ETV5 (P41161 whole entry): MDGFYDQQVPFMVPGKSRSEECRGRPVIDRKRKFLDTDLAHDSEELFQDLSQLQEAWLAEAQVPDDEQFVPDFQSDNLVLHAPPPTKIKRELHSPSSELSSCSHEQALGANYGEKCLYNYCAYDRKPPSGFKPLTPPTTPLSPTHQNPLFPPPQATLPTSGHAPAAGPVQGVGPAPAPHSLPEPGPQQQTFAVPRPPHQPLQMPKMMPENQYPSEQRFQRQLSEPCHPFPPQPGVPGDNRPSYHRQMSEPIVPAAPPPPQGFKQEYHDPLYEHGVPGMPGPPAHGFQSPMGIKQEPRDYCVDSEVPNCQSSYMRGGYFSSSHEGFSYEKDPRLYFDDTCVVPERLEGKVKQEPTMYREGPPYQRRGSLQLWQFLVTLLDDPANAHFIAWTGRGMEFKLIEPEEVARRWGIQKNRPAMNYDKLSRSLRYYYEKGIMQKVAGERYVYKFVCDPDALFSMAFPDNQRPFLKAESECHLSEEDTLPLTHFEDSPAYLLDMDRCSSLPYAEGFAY
# Summary of the method: as §1
# HSF1 = HSF1 (Homo sapiens, UniProt Q00613 1-529); settings: protein: recombinant; tags: N-terminal GST; chain copies: 3; dsDNA, one strand shown
# Sequence of HSF1 (Q00613 whole entry): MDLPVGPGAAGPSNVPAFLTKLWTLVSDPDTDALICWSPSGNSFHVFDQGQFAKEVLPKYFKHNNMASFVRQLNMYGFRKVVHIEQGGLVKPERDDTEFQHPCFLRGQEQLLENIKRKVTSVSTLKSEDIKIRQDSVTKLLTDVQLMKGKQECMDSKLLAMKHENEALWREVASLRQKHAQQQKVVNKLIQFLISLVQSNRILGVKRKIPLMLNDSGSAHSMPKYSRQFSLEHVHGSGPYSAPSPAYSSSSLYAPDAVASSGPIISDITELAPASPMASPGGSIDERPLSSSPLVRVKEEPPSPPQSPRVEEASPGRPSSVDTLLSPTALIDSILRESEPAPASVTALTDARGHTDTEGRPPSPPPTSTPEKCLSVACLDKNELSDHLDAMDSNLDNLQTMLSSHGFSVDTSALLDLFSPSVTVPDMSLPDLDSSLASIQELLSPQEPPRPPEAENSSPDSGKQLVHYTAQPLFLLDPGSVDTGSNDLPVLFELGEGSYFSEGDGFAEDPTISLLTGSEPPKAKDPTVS
# Summary of the method: as §1
# SPIC = biological target: T8, SPIC (Homo sapiens, UniProt Q8N5J4 1-248); settings: protein: recombinant; tags: N-terminal GST; dsDNA, one strand shown
# T8 sequence: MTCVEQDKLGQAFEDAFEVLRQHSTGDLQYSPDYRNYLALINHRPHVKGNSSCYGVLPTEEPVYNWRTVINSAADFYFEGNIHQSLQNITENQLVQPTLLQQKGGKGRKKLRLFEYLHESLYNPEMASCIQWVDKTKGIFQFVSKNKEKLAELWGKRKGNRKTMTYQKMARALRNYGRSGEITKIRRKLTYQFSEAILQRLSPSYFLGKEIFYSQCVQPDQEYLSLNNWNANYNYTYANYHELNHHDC
# Summary of the method: as §1
# ELF4 = ELF4 (Homo sapiens, UniProt Q99607 1-663); settings: protein: recombinant; tags: N-terminal GST; dsDNA, one strand shown
# Sequence of ELF4 (Q99607 whole entry): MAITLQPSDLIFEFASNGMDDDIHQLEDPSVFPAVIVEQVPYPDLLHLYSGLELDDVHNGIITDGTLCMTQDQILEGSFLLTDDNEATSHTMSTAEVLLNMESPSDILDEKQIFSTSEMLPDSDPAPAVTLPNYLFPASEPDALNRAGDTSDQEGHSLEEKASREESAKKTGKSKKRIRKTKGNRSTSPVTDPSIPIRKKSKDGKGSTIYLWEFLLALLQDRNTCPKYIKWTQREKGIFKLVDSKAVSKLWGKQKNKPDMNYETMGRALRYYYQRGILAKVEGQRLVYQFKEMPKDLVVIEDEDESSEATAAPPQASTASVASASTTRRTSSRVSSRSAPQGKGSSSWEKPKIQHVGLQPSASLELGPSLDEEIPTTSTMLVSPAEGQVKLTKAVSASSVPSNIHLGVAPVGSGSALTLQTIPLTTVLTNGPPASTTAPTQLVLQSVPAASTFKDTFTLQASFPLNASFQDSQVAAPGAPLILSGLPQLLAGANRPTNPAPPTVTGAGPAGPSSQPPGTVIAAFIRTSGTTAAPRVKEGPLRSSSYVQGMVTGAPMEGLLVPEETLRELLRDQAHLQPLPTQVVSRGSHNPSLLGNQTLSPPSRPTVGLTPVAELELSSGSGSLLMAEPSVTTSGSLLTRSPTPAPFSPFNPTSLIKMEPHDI
# Summary of the method: as §1
# ELK4 = biological target: T9, ELK4 (Homo sapiens, UniProt P28324-2 1-405); settings: protein: recombinant; tags: N-terminal GST; dsDNA, one strand shown
# T9 sequence: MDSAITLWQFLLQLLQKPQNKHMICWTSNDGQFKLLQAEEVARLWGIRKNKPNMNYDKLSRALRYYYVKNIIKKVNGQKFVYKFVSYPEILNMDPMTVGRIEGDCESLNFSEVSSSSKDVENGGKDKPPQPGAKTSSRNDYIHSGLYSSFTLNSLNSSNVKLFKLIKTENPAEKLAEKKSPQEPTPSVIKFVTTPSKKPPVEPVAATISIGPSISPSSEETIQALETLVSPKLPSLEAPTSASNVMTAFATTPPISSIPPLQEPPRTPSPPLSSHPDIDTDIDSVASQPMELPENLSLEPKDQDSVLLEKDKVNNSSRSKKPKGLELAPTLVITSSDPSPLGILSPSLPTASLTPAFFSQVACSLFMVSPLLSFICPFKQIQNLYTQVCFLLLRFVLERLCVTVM
# Summary of the method: as §1
# ETV2 = biological target: T10, ETV2 (Homo sapiens, UniProt O00321 1-342); settings: protein: recombinant; tags: N-terminal GST; dsDNA, one strand shown
# T10 sequence: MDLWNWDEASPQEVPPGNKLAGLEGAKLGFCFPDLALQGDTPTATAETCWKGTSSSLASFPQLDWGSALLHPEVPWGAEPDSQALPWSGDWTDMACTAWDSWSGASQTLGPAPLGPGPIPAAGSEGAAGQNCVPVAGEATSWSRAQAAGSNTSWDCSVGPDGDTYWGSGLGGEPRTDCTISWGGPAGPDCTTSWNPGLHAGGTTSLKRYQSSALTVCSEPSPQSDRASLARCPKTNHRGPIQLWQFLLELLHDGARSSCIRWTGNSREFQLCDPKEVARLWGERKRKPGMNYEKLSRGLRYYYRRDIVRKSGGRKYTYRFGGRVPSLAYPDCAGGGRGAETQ
# Summary of the method: as §1
# ELF3 = biological target: T11, ELF3 (Homo sapiens, UniProt P78545 1-371); settings: protein: recombinant; tags: N-terminal GST; dsDNA, one strand shown
# T11 sequence: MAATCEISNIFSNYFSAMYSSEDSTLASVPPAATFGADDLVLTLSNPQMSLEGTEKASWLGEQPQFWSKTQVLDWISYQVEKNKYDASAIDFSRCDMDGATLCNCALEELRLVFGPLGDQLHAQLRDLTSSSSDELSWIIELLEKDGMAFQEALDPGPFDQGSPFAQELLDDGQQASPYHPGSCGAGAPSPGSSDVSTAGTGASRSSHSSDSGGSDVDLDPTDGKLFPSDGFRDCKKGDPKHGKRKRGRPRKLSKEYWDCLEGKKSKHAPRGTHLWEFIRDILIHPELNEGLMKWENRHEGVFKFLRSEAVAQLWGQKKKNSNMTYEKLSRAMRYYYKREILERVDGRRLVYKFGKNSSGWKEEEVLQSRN
# Summary of the method: as §1
# CRX = CRX (Homo sapiens, UniProt O43186 1-299); settings: protein: recombinant; tags: N-terminal GST; dsDNA, one strand shown
# Sequence of CRX (O43186 whole entry): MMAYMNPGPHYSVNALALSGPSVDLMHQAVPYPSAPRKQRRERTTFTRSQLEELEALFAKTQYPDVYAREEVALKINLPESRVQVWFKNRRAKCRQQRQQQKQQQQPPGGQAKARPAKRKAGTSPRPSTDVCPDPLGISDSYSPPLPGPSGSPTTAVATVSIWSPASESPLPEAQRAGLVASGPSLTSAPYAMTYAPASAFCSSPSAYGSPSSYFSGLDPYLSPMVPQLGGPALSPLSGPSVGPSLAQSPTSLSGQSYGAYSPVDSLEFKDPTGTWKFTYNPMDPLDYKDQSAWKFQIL
# Summary of the method: as §1
# ETV1 = ETV1 (Homo sapiens, UniProt P50549 1-477); settings: protein: recombinant; tags: N-terminal GST; dsDNA, one strand shown
# Sequence of ETV1 (P50549 whole entry): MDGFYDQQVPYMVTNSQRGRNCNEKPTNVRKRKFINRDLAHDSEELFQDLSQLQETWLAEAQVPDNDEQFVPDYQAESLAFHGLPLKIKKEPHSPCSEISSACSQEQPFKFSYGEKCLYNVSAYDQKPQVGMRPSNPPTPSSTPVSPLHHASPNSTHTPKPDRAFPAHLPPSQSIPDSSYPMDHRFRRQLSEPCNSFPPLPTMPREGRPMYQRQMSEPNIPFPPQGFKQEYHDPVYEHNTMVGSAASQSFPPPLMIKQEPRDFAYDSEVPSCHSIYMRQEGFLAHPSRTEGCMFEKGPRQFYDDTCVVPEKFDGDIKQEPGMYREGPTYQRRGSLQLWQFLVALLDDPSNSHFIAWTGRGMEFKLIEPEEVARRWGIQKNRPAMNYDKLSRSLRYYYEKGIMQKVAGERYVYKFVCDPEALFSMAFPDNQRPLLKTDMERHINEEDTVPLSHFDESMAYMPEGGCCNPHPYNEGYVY
# Summary of the method: as §1
sequence,measurement,setting,value
ATCTCA,binding signal,FLI1,"1.17 fold enrichment (6-mer frequency, TF over GST control)"
same,binding signal,ELK1,"1.18 fold enrichment (6-mer frequency, TF over GST control)"
same,binding signal,GABPA,"1.15 fold enrichment (6-mer frequency, TF over GST control)"
same,binding signal,ERG,"1.11 fold enrichment (6-mer frequency, TF over GST control)"
same,binding signal,ELF1,"1.2 fold enrichment (6-mer frequency, TF over GST control)"
same,binding signal,EHF,"1.25 fold enrichment (6-mer frequency, TF over GST control)"
same,binding signal,SPI1,"1.12 fold enrichment (6-mer frequency, TF over GST control)"
same,binding signal,SPIB,"1.19 fold enrichment (6-mer frequency, TF over GST control)"
same,binding signal,ELK3,"1.18 fold enrichment (6-mer frequency, TF over GST control)"
same,binding signal,FEV,"1.16 fold enrichment (6-mer frequency, TF over GST control)"
same,binding signal,ETV5,"1.18 fold enrichment (6-mer frequency, TF over GST control)"
same,binding signal,HSF1,"1.19 fold enrichment (6-mer frequency, TF over GST control)"
same,binding signal,SPIC,"1.14 fold enrichment (6-mer frequency, TF over GST control)"
same,binding signal,ELF4,"1.18 fold enrichment (6-mer frequency, TF over GST control)"
same,binding signal,ELK4,"1.14 fold enrichment (6-mer frequency, TF over GST control)"
same,binding signal,ETV2,"1.23 fold enrichment (6-mer frequency, TF over GST control)"
same,binding signal,ELF3,"1.22 fold enrichment (6-mer frequency, TF over GST control)"
same,binding signal,CRX,"1.51 fold enrichment (6-mer frequency, TF over GST control)"
same,binding signal,ETV1,"1.16 fold enrichment (6-mer frequency, TF over GST control)"
